Measurements from the supplement of paper PMC12282887.
± gives the standard deviation of the averaged measurements.

Assays:
Assay in all cases: promoter activity interaction Z-score (Lux/OD deviation from empty-vector control); higher = stronger promoter induction by the compound
[1] = system: E. coli BW25113 acrABp lux reporter
Outline: (§1)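 Low-copy luxCDABE promoter reporters were carried by E. coli BW25113, either wild type or lacking one of three genes, grown in 40 µl LB Lennox in 384-well plates at 37°C. Each compound was run at four 1:2 dilutions in biological duplicates, with OD600 and luminescence read every 30 min for 12 h. Integration used 0–8 h for wild type and 1–9 h for deletion strains, and wells under 10% of the median growth value were removed. Luminescence normalised to growth was fitted against a control, and the Z-transformed residual is the score.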

[2] = system: E. coli BW25113 micFp lux reporter
Outline: as §1

[3] = system: E. coli BW25113 ompFp lux reporter
Outline: as §1

[4] = system: E. coli BW25113 robp lux reporter
Outline: as §1

[5] = system: E. coli BW25113 soxSp lux reporter
Outline: as §1

[6] = system: E. coli BW25113 tolCp lux reporter
Outline: as §1

[7] = system: E. coli BW25113 marRABp lux reporter
Outline: as §1

[8] = 40.6 µg/ml, genetic background: wild type
[9] = 40.6 µg/ml, genetic background: ΔmarA
[10] = 40.6 µg/ml, genetic background: Δrob
[11] = 40.6 µg/ml, genetic background: ΔsoxS
[12] = 81.1 µg/ml, genetic background: wild type
[13] = 81.1 µg/ml, genetic background: ΔmarA
[14] = 81.1 µg/ml, genetic background: Δrob
[15] = 81.1 µg/ml, genetic background: ΔsoxS
[16] = 162.2 µg/ml, genetic background: wild type
[17] = 162.2 µg/ml, genetic background: ΔmarA
[18] = 162.2 µg/ml, genetic background: Δrob
[19] = 162.2 µg/ml, genetic background: ΔsoxS
[20] = 324.4 µg/ml, genetic background: wild type
[21] = 324.4 µg/ml, genetic background: ΔmarA
[22] = 324.4 µg/ml, genetic background: Δrob
[23] = 324.4 µg/ml, genetic background: ΔsoxS
[24] = 23.5 µg/ml, genetic background: wild type
[25] = 23.5 µg/ml, genetic background: ΔmarA
[26] = 23.5 µg/ml, genetic background: Δrob
[27] = 23.5 µg/ml, genetic background: ΔsoxS
[28] = 47.1 µg/ml, genetic background: wild type
[29] = 47.1 µg/ml, genetic background: ΔmarA
[30] = 47.1 µg/ml, genetic background: Δrob
[31] = 47.1 µg/ml, genetic background: ΔsoxS
[32] = 94.1 µg/ml, genetic background: wild type
[33] = 94.1 µg/ml, genetic background: ΔmarA
[34] = 94.1 µg/ml, genetic background: Δrob
[35] = 94.1 µg/ml, genetic background: ΔsoxS
[36] = 188.3 µg/ml, genetic background: wild type
[37] = 188.3 µg/ml, genetic background: ΔmarA

## C=C[C@H]1CN2CC[C@H]1C[C@H]2[C@H](O)c1ccnc2ccc(OC)cc12 [Quinine]
[1]; [8]
  promoter activity interaction Z-score: -0.0276 ± 0.14
[1]; [9]
  promoter activity interaction Z-score: 0.379 ± 1.7
[1]; [10]
  promoter activity interaction Z-score: -0.214 ± 0.025
[1]; [11]
  promoter activity interaction Z-score: -0.207 ± 0.36
[1]; [12]
  promoter activity interaction Z-score: -0.0617 ± 0.23
[1]; [13]
  promoter activity interaction Z-score: 0.66 ± 0.57
[1]; [14]
  promoter activity interaction Z-score: -0.0693 ± 0.15
[1]; [15]
  promoter activity interaction Z-score: 0.146 ± 0.074
[1]; [16]
  promoter activity interaction Z-score: -0.321 ± 0.19
[1]; [17]
  promoter activity interaction Z-score: -0.122 ± 1
[1]; [18]
  promoter activity interaction Z-score: 0.00483 ± 0.12
[1]; [19]
  promoter activity interaction Z-score: -0.386 ± 0.088
[1]; [20]
  promoter activity interaction Z-score: -0.269 ± 0.44
[1]; [21]
  promoter activity interaction Z-score: -0.173 ± 0.094
[1]; [22]
  promoter activity interaction Z-score: 0.046 ± 0.023
[1]; [23]
  promoter activity interaction Z-score: -0.181 ± 0.2
[2]; [8]
  promoter activity interaction Z-score: 0.322 ± 0.35
[2]; [9]
  promoter activity interaction Z-score: 0.0116 ± 0.1
[2]; [10]
  promoter activity interaction Z-score: -0.133 ± 0.038
[2]; [11]
  promoter activity interaction Z-score: -0.0747 ± 0.16
[2]; [12]
  promoter activity interaction Z-score: 0.106 ± 0.04
[2]; [13]
  promoter activity interaction Z-score: 0.118 ± 0.17
[2]; [14]
  promoter activity interaction Z-score: -0.0678 ± 0.18
[2]; [15]
  promoter activity interaction Z-score: 0.253 ± 0.078
[2]; [16]
  promoter activity interaction Z-score: 0.0719 ± 0.29
[2]; [17]
  promoter activity interaction Z-score: 0.23 ± 0.0035
[2]; [18]
  promoter activity interaction Z-score: 0.137 ± 0.068
[2]; [19]
  promoter activity interaction Z-score: 0.356 ± 0.086
[2]; [20]
  promoter activity interaction Z-score: 0.7474 ± 0.0019
[2]; [21]
  promoter activity interaction Z-score: 0.582 ± 0.025
[2]; [22]
  promoter activity interaction Z-score: 0.201 ± 0.17
[2]; [23]
  promoter activity interaction Z-score: 1.13 ± 0.047
[3]; [8]
  promoter activity interaction Z-score: 0.0547 ± 0.22
[3]; [9]
  promoter activity interaction Z-score: -0.33 ± 0.1
[3]; [10]
  promoter activity interaction Z-score: -0.566 ± 0.33
[3]; [11]
  promoter activity interaction Z-score: 0.39 ± 0.047
[3]; [12]
  promoter activity interaction Z-score: -0.0322 ± 0.074
[3]; [13]
  promoter activity interaction Z-score: 0.401 ± 0.48
[3]; [14]
  promoter activity interaction Z-score: 0.0636 ± 0.022
[3]; [15]
  promoter activity interaction Z-score: 0.369 ± 0.07
[3]; [16]
  promoter activity interaction Z-score: -0.435 ± 0.35
[3]; [17]
  promoter activity interaction Z-score: -0.0896 ± 0.32
[3]; [18]
  promoter activity interaction Z-score: 0.318 ± 0.14
[3]; [19]
  promoter activity interaction Z-score: -0.194 ± 0.092
[3]; [20]
  promoter activity interaction Z-score: -0.15 ± 0.097
[3]; [21]
  promoter activity interaction Z-score: 0.352 ± 0.51
[3]; [22]
  promoter activity interaction Z-score: -0.0516 ± 0.19
[3]; [23]
  promoter activity interaction Z-score: -0.0712 ± 0.12
[4]; [8]
  promoter activity interaction Z-score: 0.233 ± 0.19
[4]; [9]
  promoter activity interaction Z-score: -0.32 ± 0.61
[4]; [10]
  promoter activity interaction Z-score: -0.0483 ± 0.15
[4]; [11]
  promoter activity interaction Z-score: 0.121 ± 0.51
[4]; [12]
  promoter activity interaction Z-score: -0.103 ± 0.11
[4]; [13]
  promoter activity interaction Z-score: 0.432 ± 0.065
[4]; [14]
  promoter activity interaction Z-score: 0.674 ± 0.12
[4]; [15]
  promoter activity interaction Z-score: 0.933 ± 0.31
[4]; [16]
  promoter activity interaction Z-score: -0.361 ± 0.36
[4]; [17]
  promoter activity interaction Z-score: 0.246 ± 0.82
[4]; [18]
  promoter activity interaction Z-score: 0.504 ± 0.18
[4]; [19]
  promoter activity interaction Z-score: 0.352 ± 0.57
[4]; [20]
  promoter activity interaction Z-score: -0.236 ± 0.25
[4]; [21]
  promoter activity interaction Z-score: 0.371 ± 0.84
[4]; [22]
  promoter activity interaction Z-score: 0.206 ± 0.3
[4]; [23]
  promoter activity interaction Z-score: -0.277 ± 1.1
[5]; [8]
  promoter activity interaction Z-score: -0.2102 ± 0.00085
[5]; [9]
  promoter activity interaction Z-score: -0.278 ± 0.015
[5]; [10]
  promoter activity interaction Z-score: -0.273 ± 0.13
[5]; [11]
  promoter activity interaction Z-score: -0.121 ± 0.17
[5]; [12]
  promoter activity interaction Z-score: -0.286 ± 0.043
[5]; [13]
  promoter activity interaction Z-score: -0.134 ± 0.031
[5]; [14]
  promoter activity interaction Z-score: -0.188 ± 0.032
[5]; [15]
  promoter activity interaction Z-score: -0.041 ± 0.2
[5]; [16]
  promoter activity interaction Z-score: -0.297 ± 0.031
[5]; [17]
  promoter activity interaction Z-score: -0.177 ± 0.0058
[5]; [18]
  promoter activity interaction Z-score: 0.0402 ± 0.16
[5]; [19]
  promoter activity interaction Z-score: -0.15 ± 0.37
[5]; [20]
  promoter activity interaction Z-score: -0.241 ± 0.021
[5]; [21]
  promoter activity interaction Z-score: -0.171 ± 0.066
[5]; [22]
  promoter activity interaction Z-score: -0.243 ± 0.11
[5]; [23]
  promoter activity interaction Z-score: -0.272 ± 0.35
[6]; [8]
  promoter activity interaction Z-score: -0.906 ± 1
[6]; [9]
  promoter activity interaction Z-score: -0.418 ± 0.34
[6]; [10]
  promoter activity interaction Z-score: 0.214 ± 1.5
[6]; [11]
  promoter activity interaction Z-score: -0.701 ± 0.52
[6]; [12]
  promoter activity interaction Z-score: -0.18 ± 0.28
[6]; [13]
  promoter activity interaction Z-score: 0.28 ± 0.4
[6]; [14]
  promoter activity interaction Z-score: -0.738 ± 0.76
[6]; [15]
  promoter activity interaction Z-score: -0.512 ± 0.23
[6]; [16]
  promoter activity interaction Z-score: -0.157 ± 0.39
[6]; [17]
  promoter activity interaction Z-score: 0.0619 ± 0.15
[6]; [18]
  promoter activity interaction Z-score: -0.0757 ± 0.051
[6]; [19]
  promoter activity interaction Z-score: -0.611 ± 1.3
[6]; [20]
  promoter activity interaction Z-score: -0.913 ± 0.14
[6]; [21]
  promoter activity interaction Z-score: 0.586 ± 1.1
[6]; [22]
  promoter activity interaction Z-score: -0.0963 ± 1.2
[6]; [23]
  promoter activity interaction Z-score: 0.127 ± 0.016

## C[C@H](CCC(=O)O)[C@H]1CC[C@H]2[C@@H]3CC[C@@H]4C[C@H](O)CC[C@]4(C)[C@H]3CC[C@]12C [Lithocholic acid]
[1]; [24]
  promoter activity interaction Z-score: 0.128 ± 0.083
[1]; [25]
  promoter activity interaction Z-score: 1.34 ± 2.3
[1]; [26]
  promoter activity interaction Z-score: 0.0671 ± 0.095
[1]; [27]
  promoter activity interaction Z-score: -0.142 ± 0.031
[1]; [28]
  promoter activity interaction Z-score: 0.171 ± 0.17
[1]; [29]
  promoter activity interaction Z-score: 0.66 ± 0.77
[1]; [30]
  promoter activity interaction Z-score: 0.304 ± 0.021
[1]; [31]
  promoter activity interaction Z-score: -0.0227 ± 0.072
[1]; [32]
  promoter activity interaction Z-score: -0.00199 ± 0.34
[1]; [33]
  promoter activity interaction Z-score: 0.576 ± 0.88
[1]; [34]
  promoter activity interaction Z-score: -0.304 ± 0.19
[1]; [35]
  promoter activity interaction Z-score: -0.652 ± 0.55
[1]; [36]
  promoter activity interaction Z-score: -0.12 ± 0.18
[1]; [37]
  promoter activity interaction Z-score: 0.897 ± 2.2
[1]; 188.3 µg/ml, genetic background: Δrob
  promoter activity interaction Z-score: -0.207 ± 0.095
[1]; 188.3 µg/ml, genetic background: ΔsoxS
  promoter activity interaction Z-score: -0.566 ± 1.5
[7]; [24]
  promoter activity interaction Z-score: 0.0125 ± 0.049
[7]; [25]
  promoter activity interaction Z-score: 0.215 ± 0.24
[7]; [26]
  promoter activity interaction Z-score: 0.171 ± 0.16
[7]; [27]
  promoter activity interaction Z-score: -0.00159 ± 0.033
[7]; [28]
  promoter activity interaction Z-score: 0.0767 ± 0.14
[7]; [29]
  promoter activity interaction Z-score: 0.199 ± 0.2
[7]; [30]
  promoter activity interaction Z-score: 0.159 ± 0.08
[7]; [31]
  promoter activity interaction Z-score: 0.29 ± 0.41
[7]; [32]
  promoter activity interaction Z-score: -0.14 ± 0.0041
[7]; [33]
  promoter activity interaction Z-score: -0.0736 ± 0.21
[7]; [34]
  promoter activity interaction Z-score: 0.0252 ± 0.008
[7]; [35]
  promoter activity interaction Z-score: -0.23 ± 0.21
[7]; [36]
  promoter activity interaction Z-score: -0.189 ± 0.024
[7]; [37]
  promoter activity interaction Z-score: 0.0134 ± 0.26
